This passage reports Potency and outcome results from PubChem BioAssay (Tox21).

The structures appear in SMILES notation. Records with an inconclusive call do not appear. Some structures have more than one record in an assay (separate samples or runs), and their calls can disagree. Active and inactive are the calls of the source. Unless noted, calls come from the whole dose curve; as a rule, active = well fitted curve in the direction sought with a large enough effect in the repeat runs; inconclusive = weak or mixed curves; inactive = no such curve, though single readings can be large; an effect the other way counts as inactive or inconclusive.

Experiment [1] can be described thus: qHTS assay to identify small molecule agonists of the androgen receptor (AR) signaling pathway in the presence of an antagonist - cell viability counter screen (AID 1259379). Note: nearly all actives have a fitted effect of over 25% in size. Note: potency is the fitted concentration of half-maximal effect. The essentials: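 Each compound was tested at 15 concentrations on MDA-kb2 cells in the presence of 3.0uM nilutamide. Viability was measured by CellTiter-Fluor fluorescence after a 16 hr incubation at 37C in a CO2-free atmosphere.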

Experiment [2] can be described thus: qHTS assay to identify small molecule antagonists of the estrogen receptor beta (ER-beta) signaling pathway - cell viability counter screen (AID 1259382).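 Note: HEK293T cells carrying ER-beta-UAS-bla reporter stimulated with estradiol; series mostly up to about 92 µM; nearly all actives have a fitted effect of over 55% in size.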 The method in brief:
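CellTiter-Glo ATP luminescence measured after the LiveBLAzer read in the same wells; ER-beta-UAS-bla HEK293T cells, 16 hr compound treatment with 1nM 17-beta-estradiol agonist at 37C, 5% CO2.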

The target of experiment [3] is Estrogen receptor (Homo sapiens) (UniProt P03372). The experiment can be described thus: qHTS assay to identify small molecule agonists of the estrogen receptor alpha (ER-alpha) signaling pathway in the presence of an antagonist (AID 1259383; calls by dose curve; note: top concentration of the series differs between compounds; nearly all actives have a fitted effect of over 15% in size). The method in brief:
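Luminescent ERE-luciferase reporter, VM7Luc4E2 cells (endogenous ER-alpha); 10.0nM ICI-182,780 final; 15-point compound titration; 22hr at 37C; ONE-Glo, 30min RT.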

A short description of experiment [4]: qHTS assay to identify small molecule agonists or antagonists of the thyroid stimulating hormone receptor (TSHR) signaling pathway - wild type cell line counter screen (AID 1259384; calls by dose curve). The essentials:
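Wild-type HEK293 cells were plated 18 h at 37 C/5% CO2, pin-dosed with compound plus Ro20-1724 medium, held 30 min at room temperature, then given cAMP-d2 and anti-cAMP-cryptate; fluorescence was read after 1 h. Fifteen concentrations, triplicate.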
In general terms: In qHTS, concentration-response curves come from the screen itself.

Experiment [5] is described as follows: qHTS assay to identify small molecule agonists of the estrogen receptor alpha (ER-alpha) signaling pathway in the presence of an antagonist - cell viability counter screen (AID 1259386).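 Note: cells exposed to compounds for 22 h at 37 °C before the viability read; nearly all actives have a fitted effect of over 30% in size.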 Note: potency is the fitted concentration of half-maximal effect. The method in brief:
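Using estrogen-depleted VM7Luc4E2 cells, the 15-concentration compound series was applied together with 10.0nM ICI-182,780 and incubated 22hr at 37C/5% CO2. Cell viability was then scored by CellTiter-Fluor.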

Experiment [6] can be described thus: qHTS assay to identify small molecule agonists of the progesterone receptor (PR) signaling pathway - cell viability counter screen (AID 1346799; calls by dose curve; note: nearly all actives have a fitted effect of over 45% in size; note: potency is the fitted concentration of half-maximal effect). The method in brief: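 In parallel with the beta-lactamase readout, cytotoxicity toward PR-UAS-bla HEK293T cells was measured by CellTiter-Glo luminescence following 16 hr compound incubation in 2% charcoal-stripped FBS medium.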

Experiment [7] is described as follows: qHTS assay to identify small molecule antagonists of the TGF-beta/Smad signaling pathway - cell viability counter screen (AID 1346824). Note: nearly all actives have a fitted effect of over 50% in size. Note: potency is the fitted concentration of half-maximal effect. The essentials: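 SBE-bla HEK 293T cells were plated overnight at 37 C, then given compounds in DMSO plus TGF-beta1 (added as 0.25 ng/mL solution) for 5 hr. After the bla read, CellTiter-Glo was added to the same wells and luminescence read after 30 min at room temperature.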

The target in experiment [8] is Thyrotropin-releasing hormone receptor (Homo sapiens) (UniProt P34981). Kind of experiment: qHTS assay to identify small molecule antagonists of the thyrotropin-releasing hormone receptor (TRHR) signaling pathway (AID 1346877; active = well fitted inhibition curve with a large enough effect in the repeat runs, not every such curve was filed as active; note: series mostly up to about 51 µM). The essentials: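 Calcium signal in dye-loaded TRHR/HEK293 cells; compounds added 5 min before TRH (1 nM final); fluorescence monitored 3 min at 1 s steps.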

For experiment [9] the target is unchanged. The experiment can be described thus: qHTS assay to identify small molecule agonists of the thyrotropin-releasing hormone receptor (TRHR) signaling pathway (AID 1346891; calls by dose curve;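 note: HEK293 cells expressing TRHR with calcium dye readout; series mostly up to about 58 µM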). The method in brief: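 Compounds were tested as agonists at 15 concentrations, in triplicate, on TRHR-Hek293 cells; calcium-sensitive dye fluorescence was recorded for 3 min following addition.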

Experiment [10] is described as follows: Human pregnane X receptor (PXR) small molecule agonists, qHTS cell viability counter screen (AID 1346977). Note: nearly all actives have a fitted effect of over 50% in size. Note: potency is the fitted concentration of half-maximal effect. The method in brief: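 Viability counter screen: CellTiter-Fluor signal in PXR-Luc HepG2 cells, 24hr compound exposure, 37C, 5% CO2.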
Experiment [11] is described as follows: Caspase-3/7 induction in HepG2 cells by small molecules, qHTS assay (AID 1346978). Note: nearly all actives have a fitted effect of over 15% in size. Note: potency is the fitted concentration of half-maximal effect. The method in brief: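 Wild-type HepG2 cells (2,000/well) were settled 5 h at 37 C, 5% CO2, then exposed to compounds in DMSO for 17 h. Caspase-3/7 activity was read by luminescence 30 min after adding Caspase-Glo 3/7 reagent at room temperature.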
Experiment [12] is described as follows: qHTS assay to identify small molecule agonists of the estrogen receptor beta (ER-beta) signaling pathway - cell viability counter screen (AID 1259380). Note: nearly all actives have a fitted effect of over 30% in size. Note: potency is the fitted concentration of half-maximal effect. The method in brief: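 Compounds dissolved in DMSO were pin-transferred onto ER-beta-UAS-bla HEK293T cells that had settled 6 hr, and exposure ran 16 hr at 37C. Following the reporter read, CellTiter-Glo luminescence after 30 min at room temperature indicated cytotoxicity.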

For experiment [13], the target named is Thyrotropin receptor (Homo sapiens) (UniProt P16473). Kind of experiment: qHTS assay to identify small molecule antagonists of the thyroid stimulating hormone receptor (TSHR) signaling pathway (AID 1259385; calls by dose curve; note: nearly all actives have a fitted effect of over 20% in size; note: potency is the fitted concentration of half-maximal effect). The essentials: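 TSHR-HEK293 cells were plated and held 18 h at 37C/5% CO2, then given compound plus Ro20-1724 and stimulated with TSH at 1.5 ng/mL final. After 30 min at room temperature, cAMP was detected with cAMP-d2/anti-cAMP-cryptate (1 h) by fluorescence.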

The target of experiment [14] is Progesterone receptor (Homo sapiens) (UniProt P06401). The experiment can be described thus: qHTS assay to identify small molecule antagonists of the progesterone receptor (PR) signaling pathway (AID 1346795; active = well fitted inhibition curve with a large enough effect in the signal ratio in the repeat runs, not every such curve was filed as active; the % refers to the signal ratio; note: potency is the fitted concentration of half-maximal effect). The essentials:
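Fluorescence intensity measured 2 hr after adding beta-lactamase FRET substrate to PR-UAS-bla HEK293T cells that had been co-treated 16 hr with compound and 1 nM R5020 (final concentration) in 2% charcoal-stripped FBS.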

Experiment [15] can be described thus: qHTS assay to identify small molecule agonists of the TGF-beta/Smad signaling pathway - cell viability counter screen (AID 1346829). Note: nearly all actives have a fitted effect of over 45% in size. Note: potency is the fitted concentration of half-maximal effect. The essentials:
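Here the cytotoxicity of library compounds is measured in SBE-bla HEK 293T cells treated for 5 hr, using CellTiter-Glo added to wells already read for the beta-lactamase reporter.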

The nature of experiment [16]: qHTS assay to identify small molecule agonists of the TGF-beta/Smad signaling pathway (AID 1346859; active = well fitted activation curve with a large enough effect in the signal ratio in the repeat runs, not every such curve was filed as active; the % refers to the signal ratio; note: series mostly up to about 77 µM). The method in brief: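 After overnight seeding, SBE-bla HEK 293T cells are dosed with compounds in DMSO and kept 5 hr at 37 C, 5% CO2. LiveBLAzer-type FRET substrate is then applied for 2 hr at room temperature.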
For experiment [17], the target named is Androgen receptor (Homo sapiens) (UniProt P10275). Kind of experiment: qHTS assay to identify small molecule agonists of the androgen receptor (AR) signaling pathway in the presence of an antagonist (AID 1259381; calls by dose curve; note: nearly all actives have a fitted effect of over 15% in size). The method in brief:
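Plated MDA-kb2 cells (3,000/well) were pre-incubated 5hr, given nilutamide (3.0uM final) or buffer, then dosed with compounds in DMSO at 15 concentrations. Luciferase activity was quantified by luminescence after 16hr at 37C.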

Experiment [18] deals with Progesterone receptor (Homo sapiens) (UniProt P06401). The experiment can be described thus: qHTS assay to identify small molecule agonists of the progesterone receptor (PR) signaling pathway (AID 1346784; calls by dose curve; note: nearly all actives have a fitted effect of over 30% in size). The method in brief:
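Fluorescence from LiveBLAzer B/G FRET substrate cleavage (2 hr, RT) reported PR activation in PR-UAS-bla HEK 293T cells treated 16 hr at 37C/5% CO2 with compounds; medium contained 2% charcoal-stripped FBS.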

A short description of experiment [19]: qHTS assay to identify small molecule antagonists of the progesterone receptor (PR) signaling pathway - cell viability counter screen (AID 1346798). Note: nearly all actives have a fitted effect of over 50% in size. Note: potency is the fitted concentration of half-maximal effect. The method in brief: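 CellTiter-Glo luminescence; PR-UAS-bla HEK293T, 3,000 cells/well; compound + R5020, 16 hr, 37C/5% CO2; 30 min RT before read.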

Sequence of Estrogen receptor (Homo sapiens) (P03372 whole entry, looked up): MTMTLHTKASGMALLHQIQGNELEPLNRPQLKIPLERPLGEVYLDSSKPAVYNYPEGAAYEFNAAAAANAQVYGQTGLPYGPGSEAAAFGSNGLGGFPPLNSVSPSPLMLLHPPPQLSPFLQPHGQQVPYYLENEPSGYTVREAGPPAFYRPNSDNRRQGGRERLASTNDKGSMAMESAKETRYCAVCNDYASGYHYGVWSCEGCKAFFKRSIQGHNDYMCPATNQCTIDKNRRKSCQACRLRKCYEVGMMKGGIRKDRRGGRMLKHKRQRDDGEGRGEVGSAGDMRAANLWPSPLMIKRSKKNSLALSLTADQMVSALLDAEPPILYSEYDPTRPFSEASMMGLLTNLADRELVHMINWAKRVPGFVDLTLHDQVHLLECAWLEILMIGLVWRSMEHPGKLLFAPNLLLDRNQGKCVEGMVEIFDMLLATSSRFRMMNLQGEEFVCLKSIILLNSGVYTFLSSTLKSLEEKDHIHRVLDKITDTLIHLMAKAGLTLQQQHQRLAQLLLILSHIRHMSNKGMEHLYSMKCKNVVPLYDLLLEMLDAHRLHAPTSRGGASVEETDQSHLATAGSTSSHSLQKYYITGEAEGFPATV
Sequence of Progesterone receptor (Homo sapiens) (P06401 whole entry, looked up): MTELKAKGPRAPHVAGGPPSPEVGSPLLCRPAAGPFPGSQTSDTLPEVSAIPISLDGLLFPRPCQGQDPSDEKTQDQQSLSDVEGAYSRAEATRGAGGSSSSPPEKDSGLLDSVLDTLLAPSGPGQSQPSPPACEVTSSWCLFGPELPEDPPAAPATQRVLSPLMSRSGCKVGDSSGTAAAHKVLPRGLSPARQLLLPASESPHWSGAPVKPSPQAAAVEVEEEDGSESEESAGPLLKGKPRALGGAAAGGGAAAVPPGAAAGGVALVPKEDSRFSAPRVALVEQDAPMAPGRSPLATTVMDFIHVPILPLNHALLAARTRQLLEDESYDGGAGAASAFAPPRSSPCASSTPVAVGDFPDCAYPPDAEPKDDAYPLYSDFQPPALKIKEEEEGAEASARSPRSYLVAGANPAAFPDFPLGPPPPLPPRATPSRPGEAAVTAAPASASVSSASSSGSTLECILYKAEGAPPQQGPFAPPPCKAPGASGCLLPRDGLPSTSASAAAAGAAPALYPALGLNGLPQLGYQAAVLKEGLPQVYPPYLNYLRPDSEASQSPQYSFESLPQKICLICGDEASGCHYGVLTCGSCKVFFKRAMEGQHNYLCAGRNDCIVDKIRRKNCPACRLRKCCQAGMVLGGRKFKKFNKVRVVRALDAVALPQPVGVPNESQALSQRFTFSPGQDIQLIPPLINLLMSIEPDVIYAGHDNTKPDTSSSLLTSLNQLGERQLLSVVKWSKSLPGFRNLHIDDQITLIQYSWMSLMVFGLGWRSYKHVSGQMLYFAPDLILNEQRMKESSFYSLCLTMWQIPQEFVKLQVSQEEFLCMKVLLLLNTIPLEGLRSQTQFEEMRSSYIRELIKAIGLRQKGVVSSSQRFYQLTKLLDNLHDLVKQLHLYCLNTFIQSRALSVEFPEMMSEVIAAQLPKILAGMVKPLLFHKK
Sequence of Thyrotropin-releasing hormone receptor (Homo sapiens) (P34981 whole entry, looked up): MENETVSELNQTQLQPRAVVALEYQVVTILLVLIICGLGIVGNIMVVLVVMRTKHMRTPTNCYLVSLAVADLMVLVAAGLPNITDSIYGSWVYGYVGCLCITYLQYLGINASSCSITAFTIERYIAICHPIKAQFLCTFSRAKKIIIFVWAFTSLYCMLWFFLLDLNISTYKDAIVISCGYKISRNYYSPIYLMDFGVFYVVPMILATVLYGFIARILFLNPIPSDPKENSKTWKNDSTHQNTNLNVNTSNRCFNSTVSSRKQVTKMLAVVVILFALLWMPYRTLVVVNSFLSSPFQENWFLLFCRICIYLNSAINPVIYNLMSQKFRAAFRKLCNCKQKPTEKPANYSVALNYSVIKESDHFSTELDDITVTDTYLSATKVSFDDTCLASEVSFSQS
Sequence of Thyrotropin receptor (Homo sapiens) (P16473 whole entry, looked up): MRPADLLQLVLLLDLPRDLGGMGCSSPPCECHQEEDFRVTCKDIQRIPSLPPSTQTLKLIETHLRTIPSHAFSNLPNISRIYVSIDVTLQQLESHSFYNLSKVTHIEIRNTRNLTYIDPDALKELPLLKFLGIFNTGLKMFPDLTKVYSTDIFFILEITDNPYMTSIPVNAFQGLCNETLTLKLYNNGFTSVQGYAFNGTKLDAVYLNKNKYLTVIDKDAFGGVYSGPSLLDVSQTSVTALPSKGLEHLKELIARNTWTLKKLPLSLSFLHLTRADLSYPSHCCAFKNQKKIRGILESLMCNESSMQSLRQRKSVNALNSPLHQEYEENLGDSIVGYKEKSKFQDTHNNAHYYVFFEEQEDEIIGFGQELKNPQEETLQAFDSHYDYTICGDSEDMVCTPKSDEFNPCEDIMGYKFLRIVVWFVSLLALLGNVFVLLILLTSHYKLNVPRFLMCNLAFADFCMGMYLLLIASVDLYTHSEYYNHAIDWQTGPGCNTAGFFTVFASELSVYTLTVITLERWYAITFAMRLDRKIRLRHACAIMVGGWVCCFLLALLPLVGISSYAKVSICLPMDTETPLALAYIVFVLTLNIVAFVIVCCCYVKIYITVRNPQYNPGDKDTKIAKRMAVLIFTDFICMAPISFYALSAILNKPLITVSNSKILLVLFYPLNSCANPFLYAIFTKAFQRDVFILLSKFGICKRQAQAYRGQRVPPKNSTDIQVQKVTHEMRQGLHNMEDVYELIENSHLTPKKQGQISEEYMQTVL
Sequence of Androgen receptor (Homo sapiens) (P10275 whole entry, looked up): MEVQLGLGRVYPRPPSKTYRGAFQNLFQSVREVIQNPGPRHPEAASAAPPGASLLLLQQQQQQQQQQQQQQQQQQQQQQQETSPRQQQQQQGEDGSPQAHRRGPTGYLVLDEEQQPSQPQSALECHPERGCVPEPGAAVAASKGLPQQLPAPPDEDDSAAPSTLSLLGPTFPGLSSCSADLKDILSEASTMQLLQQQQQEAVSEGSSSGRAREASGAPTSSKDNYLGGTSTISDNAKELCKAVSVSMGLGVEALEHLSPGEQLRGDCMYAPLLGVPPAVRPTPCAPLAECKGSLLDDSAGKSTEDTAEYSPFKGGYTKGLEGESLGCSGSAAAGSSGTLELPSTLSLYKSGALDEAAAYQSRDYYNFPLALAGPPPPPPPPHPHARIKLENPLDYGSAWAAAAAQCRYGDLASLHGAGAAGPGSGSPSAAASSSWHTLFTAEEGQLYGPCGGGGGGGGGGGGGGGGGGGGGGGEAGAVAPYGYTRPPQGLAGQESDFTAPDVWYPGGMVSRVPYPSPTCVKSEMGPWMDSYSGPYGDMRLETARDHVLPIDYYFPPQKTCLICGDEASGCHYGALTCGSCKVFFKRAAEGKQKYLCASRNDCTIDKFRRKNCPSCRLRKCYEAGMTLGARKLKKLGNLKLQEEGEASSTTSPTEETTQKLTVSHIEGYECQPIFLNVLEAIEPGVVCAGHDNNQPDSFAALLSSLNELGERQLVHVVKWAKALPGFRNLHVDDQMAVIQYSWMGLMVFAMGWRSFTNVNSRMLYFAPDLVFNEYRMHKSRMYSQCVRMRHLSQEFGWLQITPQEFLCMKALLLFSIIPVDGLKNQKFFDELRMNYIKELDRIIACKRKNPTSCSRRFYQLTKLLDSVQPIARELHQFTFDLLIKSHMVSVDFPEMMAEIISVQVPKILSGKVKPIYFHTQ

On to `O=C(O)COc1nc(Cl)c(Cl)cc1Cl`, for which the Potency result in [1], in experiment [2], in experiment [3], in experiment [5], in experiment [7] and in [8] was “inactive” throughout. In addition, the Potency entry in experiment [9], in experiment [10] and in [11] was “inactive” throughout. Moreover, the compound was called inactive in experiment [4]. In [6], the Potency is 27.9 µM (active).

With `CC(c1ccc(O)cc1)c1ccc(O)cc1`, the Potency entry in experiment [1], in experiment [13], in experiment [5], in [7], in experiment [15] and in experiment [8] was “inactive” each time. The Potency entry in experiment [9], in experiment [10] and in experiment [11] was “inactive” throughout. Further, the Potency in experiment [12] was 40.6 µM (active) and inactive; in [14], 6.86 µM (active). Moreover, the compound was classed as inactive in experiment [4] and in experiment [16].

For the compound `c1cc[c]([Sb]([c]2ccccc2)[c]2ccccc2)cc1`, the Potency entry in experiment [1], in [17], in experiment [13], in experiment [5], in [7] and in experiment [15] was “inactive” each time. For the same compound, the Potency entry in [8], in experiment [9] and in experiment [10] was “inactive” throughout. Moreover, the result in experiment [4] was inactive.

In the case of `O=C/C(Cl)=C(/Cl)C(=O)O`, the Potency entry in experiment [1], in [2], in [3], in experiment [13], in [5] and in experiment [18] was “inactive” each time. The Potency result in experiment [14], in experiment [19], in experiment [6], in [7], in [15] and in experiment [8] was “inactive” each time. For the same compound, the Potency entry in experiment [9], in experiment [10] and in experiment [11] was “inactive” each time. The result in experiment [4] and in experiment [16] was inactive.

In the case of `CCN(CC)C(=S)[S-].CCN(CC)C(=S)[S-].[Zn+2]`, the Potency in experiment [1] is 60.6 µM (active); in experiment [12] it was 2.71 µM (active); in experiment [13], 68 µM (active); in experiment [5] it was 12.1 µM (active); in experiment [14], 1.08 µM (active); in [19], 1.21 µM (active). Further, the Potency in experiment [7] was 12.2 µM (active); in experiment [15], 38.6 µM (active); in experiment [10], 1.71 µM (active); in experiment [11], 1.08 µM (active). Moreover, the Potency result in [3] is “inactive”. Also, the compound was classed as inactive in experiment [16].

For the compound `c1ccc2c(c1)[nH]c1cnccc12`, the Potency entry in experiment [1], in experiment [2], in experiment [3], in [13], in [5] and in experiment [18] was “inactive” in each case. Also, the Potency entry in [19], in experiment [6], in experiment [7], in experiment [15], in experiment [8] and in experiment [9] was “inactive” in each case. For the same compound, the Potency result in experiment [10] and in experiment [11] was “inactive” throughout. Moreover, the outcome in [4] and in experiment [16] was inactive. In addition, the Potency in experiment [14] was 27.3 µM (active).

For the compound `Cn1cc(C2=C(c3cn(C4CCN(Cc5ccccn5)CC4)c4ccccc34)C(=O)NC2=O)c2ccccc21`, the Potency in experiment [1] was 11.9 µM (active). Besides, the Potency entry in [12], in experiment [13], in experiment [5], in experiment [18], in experiment [7] and in experiment [15] was “inactive” each time. Further, the Potency result in experiment [11] is “inactive”. The compound was called inactive in [4].

In the case of `CCOC(=O)OC1=C(c2cc(C)ccc2C)C(=O)NC12CCC(OC)CC2` (stereo not given), the Potency entry in experiment [1], in experiment [2], in experiment [3], in experiment [13], in [5] and in [14] was “inactive” throughout. The Potency result in [19], in [6], in [7], in experiment [15], in experiment [8] and in [9] was “inactive” throughout. The Potency result in [10] and in [11] was “inactive” throughout. The outcome in experiment [4] and in experiment [16] was inactive.
